SMILES strings stand for the structures. Calls of active or inactive are those of the source. A call without a number means that no potency is given here. Calls come from the whole dose curve; as a rule, active = well fitted activation curve with a large enough effect in the repeat runs; inconclusive = weak or mixed curves; inactive = flat fitted curve, though single readings scatter.

Chain of KiSS-1 receptor (Homo sapiens) (Q969F8 whole entry, looked up): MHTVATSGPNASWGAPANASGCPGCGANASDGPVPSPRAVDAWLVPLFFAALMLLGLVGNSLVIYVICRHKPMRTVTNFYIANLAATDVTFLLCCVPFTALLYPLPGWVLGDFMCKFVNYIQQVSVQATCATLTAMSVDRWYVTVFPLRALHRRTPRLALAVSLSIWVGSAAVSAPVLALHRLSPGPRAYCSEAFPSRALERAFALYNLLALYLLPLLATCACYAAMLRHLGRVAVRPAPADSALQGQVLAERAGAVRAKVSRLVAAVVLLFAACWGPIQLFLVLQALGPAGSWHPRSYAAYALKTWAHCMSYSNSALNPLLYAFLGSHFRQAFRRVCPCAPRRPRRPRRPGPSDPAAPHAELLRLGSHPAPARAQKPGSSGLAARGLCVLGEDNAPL

The test addresses KiSS-1 receptor (Homo sapiens) (UniProt Q969F8). Kind of test: Human kisspeptin (KISS1R) small molecule agonists, calcium flux assay in KISS1R-HEK293 cells (AID 1920064). Conditions: KISS1R-HEK293, calcium flux fluorescence, agonist; series mostly up to 76.8 µM. The text has this:
National Center for Advancing Translational Sciences [NCATS]
Division of Preclinical Innovation [DPI]
U.S. Environmental Protection Agency [EPA]
National Institutes of Environmental Health Sciences [NIEHS]
National Toxicology Program [NTP]
U.S. Food and Drug Administration [FDA]
Kisspeptin and its receptor KISS1R play key roles in mammalian reproduction due to their involvement in the onset of puberty and control of the hypothalamic-pituitary-gonadal axis such as regulates GnRH release from the hypothalamus. The kisspeptin/KISS1R system also plays a direct role in peripheral organs (including the ovary, testis, uterus, and placenta) and is implicated in reproductive diseases such as miscarriage and polycystic ovary syndrome (PCOS). Abnormal KISS1R activity is associated with abnormal puberty, infertility, endometriosis, and hormone-dependent tumors. The KISS1 receptor (KISS1R, also called GPR54), a G-protein-coupled receptor (GPCR), acts (through phospholipase C) to increase intracellular inositol trisphosphate and then release intracellular calcium stores. Cell-based KISS1R-HEK293 assay is using HEK293 cells that have been genetically engineered to express the human KISS1R, which activity can be measured by calcium signaling. A compound/drug can activate (agonist) KISS1R that can be monitored by levels of intracellular calcium.
KISS1R-HEK293 cells developed by Codex Corp contain human KISS1R gene, which was stably integrated into HEK 293 cells. The compound activation can be detected by fluorescence intensity via calcium flux assay. This cell line has been used to screen the Tox21 10K compound library to identify agonists of KISS1R.
KISS1R-Hek293 cells were dispensed at 1500 cells/4uL/well in 1536-well black wall/clear bottom plates using a multidrop dispenser. After the assay plates were incubated at a 37 C/5% CO2 incubator for 18 hours, 4 microL of Calcium Dye Solution was added to each well. The plates were incubated at 37 C for 1 hour. And then 23 nL of compounds dissolved in DMSO, positive controls, or DMSO only was transferred to the assay plate by a pin tool station. The fluorescence intensity in the plates was measured using FDSS 7000EX kinetic plate reader with a filter set of Ex/Em=480/540 for 3 min at 1 sec intervals. Each test compound was measured at 15 concentrations and in triplicates.
Background: Calcium flux is commonly read through the fluorescence of an indicator in the cells.
For the compound `CN1CCN(C(=O)C2CCCCC2)CC1`, the Potency result was “inactive”.
The result for `CSc1ccc(Oc2ccc(S(N)(=O)=O)cc2CN(C)C)cc1C` reads “inactive”; that for `CCCC(C)CC` (stereo not given), “inactive”; that for `O=C1NCCN1CCN1CCC(c2cn(-c3ccc(F)cc3)c3ccc(Cl)cc23)CC1`, “inactive”.
Turning to `O=[N+]([O-])c1cc(C2CCCCC2)c(O)c([N+](=O)[O-])c1`, the Potency result is “inactive”.
Regarding `CC(C(O)c1ccccc1)N(C)CCOC(c1ccccc1)c1ccccc1` (stereo not given), the Potency result was “inactive”.
The result for `Cc1cc(C(C#N)c2ccc(Cl)cc2)c(Cl)cc1NC(=O)c1cc(I)cc(I)c1O` (stereo not given) reads “inactive”; that for `N#Cc1ccccc1O`, “inactive”.
`CN(C)CC[C@@H](c1ccc(Br)cc1)c1ccccn1`: the Potency result was “inactive”.
In the case of `CC(C)(C)C1CCC(CC2=C(O)c3ccccc3C(=O)C2=O)CC1` (stereo not given), the Potency result is “inactive”.
Turning to `CCCCC/C=C\C/C=C\CCCCCCCC(=O)NC(C)c1ccccc1` (stereo not given), the Potency result is “inactive”.
`CCCCCCCCCCCCSC#N`: the Potency result was “inactive”.
Turning to `C/C=C/C(=O)C1=C(C)CCCC1(C)C`, the Potency result is “inactive”.
Take `Nc1ccc(O)c([N+](=O)[O-])c1`: the Potency result is “inactive”.
Turning to `Cc1ncc(COP(=O)(O)O)c(C=O)c1O`, the Potency result was “inactive”.
The entry for `COCCOC(=O)CC#N` is “inactive”; for `O=C(NO)C1(NS(=O)(=O)c2ccc(Oc3ccc(F)cc3)cc2)CCOCC1` it is “inactive”; for `CNCc1cc(F)ccc1Oc1ccc(Cl)c(Cl)c1` it is “inactive”.
In the case of `C=C(C)C(=O)OCC`, the Potency result was “inactive”.
For the compound `CCOc1ccc(NC(=O)CC(C)=O)cc1`, the Potency result is “inactive”.
`COC(=O)CC(C)CCC=C(C)C` (stereo not given): the Potency entry is “inactive”.
`OCCN1CCN(CCCN2c3ccccc3Sc3ccc(C(F)(F)F)cc32)CC1`: the Potency entry is “inactive”.
For `O=C(O)c1ccc2cc(C(=O)O)ccc2c1`, the Potency entry was “inactive”.
The entry for `CCCCOC(=O)CO` is “inactive”; for `O=C1CCc2cc(OCCCCc3nnnn3C3CCCCC3)ccc2N1` it is “inactive”.
The entry for `CCc1c2c(nc3ccc(OC(=O)N4CCC(N5CCCCC5)CC4)cc13)-c1cc3c(c(=O)n1C2)COC(=O)[C@]3(O)CC` is “inactive”.
In the case of `CCC(C)(C)C1CCC(O)CC1` (stereo not given), the Potency entry is “inactive”.
In the case of `COC(C)=O`, the Potency result is “inactive”.
As to `CC(C)CCOC(=O)/C=C/c1ccccc1`, the Potency entry is “inactive”.
The result for `Nc1nc2ccccc2n1Cc1ccc(F)cc1` reads “inactive”.
In the case of `O=C1C=CC(=O)N1c1cccc(N2C(=O)C=CC2=O)c1`, the Potency result is “inactive”.
As to `O=C(Cl)c1cccc([N+](=O)[O-])c1`, the Potency entry is “inactive”.
Turning to `CC(C)NC(=O)NC(C)C`, the Potency entry was “inactive”.
On to `NNc1nc(-c2ccccc2)cs1`, for which the Potency result was “inactive”.
The entry for `c1ccccc1` is “inactive”; for `Cc1ncc([C@@H](CCCCCCc2ccc3c(n2)NCCC3)CC(=O)O)cn1` it is “inactive”; for `CCCCCCCC/C=C\CCCCCCCC(=O)OC(CO)CO` it is “inactive”.
Regarding `O=C(/C=C/c1ccccc1)OCCc1ccccc1`, the Potency result is “inactive”.
As to `COc1ccc2cc(S(=O)(=O)N[C@H](CC(=O)N[C@H](Cc3ccc(CN4[C@H](C)CCC[C@@H]4C)cc3)C(=O)N(C)C(C)C)c3ccc4c(c3)OCO4)ccc2c1`, the Potency entry is “inactive”.
On to `CCCCCCCCCCCCOCCOS(=O)(=O)O`, for which the Potency result was “inactive”.
